MITF inhib = inhibitors of MITF, primary screen, MITF inhibitor project, cell-based, luminescence; inhibition, % (no concentration beside the values); 37,000 compounds, 0.28% hits; TRPM1 promoter luciferase, 24 h; AID 2240, 2010; in the data active means inhibition above about 85%; inconclusive means no clear call, values can overlap the other calls; inactive means below about 68%;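 further: human melanocyte line stably carrying TRPM1 promoter luciferase reporter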
NOMO-1 viab = NOMO-1 AML cell viability reduction, primary screen, STK33 inhibitor project, CellTiter-Glo luminescence; NOMO-1 AML viability, 72 h; inhibition, % (test concentration not listed); 37,000 compounds, 7.5% hits; AID 2330, 2010; in the data active means inhibition above about 80%; inconclusive means no clear call, values can overlap the other calls
Shh pathway inh = Hedgehog pathway signaling inhibitors, primary screen, luminescence, Shh-LIGHT2 cells, Gli-luciferase | Shh-LIGHT2 Gli-luciferase reporter, 30 h | inhibition, % (no concentration beside the values) | 22,000 compounds, 2.1% hits | AID 2313, 2010;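 active means mean inhibition across valid replicates above about 65%, limit read from the data; inconclusive means mean under the limit, yet half or more replicates past it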;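 further: pathway switched on by Shh-conditioned medium diluted 1 in 25 in low serum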
An asterisk follows results filed as active. Rows were chosen to be rich in hits. Some 8.1% of all compounds tested hit in one or more screens of this group.

Results for COc1ccc(NC(=O)Nc2cccc3c2O[C@@H](CN(C)Cc2ccc(C(F)(F)F)cc2)[C@@H](C)CN([C@@H](C)CO)C3=O)cc1 ?
MITF inhib: 4.6; NOMO-1 viab: 17.0; Shh pathway inh: -41.8

How did CNC(=O)CN(c1ccc(Br)c(C)c1)S(C)(=O)=O do in these assays?
MITF inhib: 3.2; NOMO-1 viab: 10.7

How did COc1cc(O)c(C(=O)CCc2ccccc2)c(O)c1Cc1ccccc1O do in these assays?
MITF inhib: 107.7*; NOMO-1 viab: inconclusive; Shh pathway inh: 5.3

Results for O=C(Cn1nnc2sc3c(c2c1=O)CCCC3)NCc1ccco1 ?
MITF inhib: 16.8; NOMO-1 viab: 40.8

How did C[C@H](CO)N1C[C@H](C)[C@H](CN(C)S(=O)(=O)c2ccccc2)Oc2ccc(NC(=O)Nc3ccc(F)cc3)cc2CC1=O do in these assays?
MITF inhib: 9.4; NOMO-1 viab: 94.8*; Shh pathway inh: -4.9

What do the screens show for `CC1(C)N=C(NS(=O)(=O)c2cc(C(F)(F)F)cc(C(F)(F)F)c2)N(c2ccccc2)O1`?
MITF inhib: 49.2; NOMO-1 viab: 14.2; Shh pathway inh: 100.8*

How did c1ccc(-c2nc(C34CC5CC(CC(C5)C3)C4)co2)cc1 do in these assays?
MITF inhib: -23.4; NOMO-1 viab: 99.2*; Shh pathway inh: -28.7

What do the screens show for `CC(C)NC(=O)Nc1ccc2c(c1)CC(=O)N([C@H](C)CO)C[C@H](C)[C@H](CN(C)S(=O)(=O)c1ccccc1)O2`?
MITF inhib: 0.0; NOMO-1 viab: 17.2; Shh pathway inh: 21.5

How did CCOC(=O)c1c(C2COc3ccccc3O2)csc1NC(=S)Nc1ccccc1 (centres undefined) do in these assays?
MITF inhib: 5.9; NOMO-1 viab: -2.3

Results for C[C@@H]1CN([C@@H](C)CO)C(=O)c2cccc(NC(=O)CCCCCC(=O)Nc3ccccc3N)c2O[C@@H]1CN(C)S(=O)(=O)c1ccc(F)cc1 ?
MITF inhib: -1.1; NOMO-1 viab: 92.5*

Results for O=C(Cn1cnc2scc(-c3cccc([N+](=O)[O-])c3)c2c1=O)Nc1cccc(C(F)(F)F)c1 ?
MITF inhib: 47.7; NOMO-1 viab: 31.4

Results for CC(=O)C1=C(c2ccccc2)NC(=S)NC1c1cc(Cl)ccc1OCC(=O)O (centres undefined) ?
MITF inhib: 19.7; NOMO-1 viab: 21.0

How did C[C@@H]1CN([C@H](C)CO)C(=O)Cc2cc(NC(=O)C3CCCCC3)ccc2O[C@@H]1CN(C)CC1CCCCC1 do in these assays?
MITF inhib: -7.9; NOMO-1 viab: 1.0; Shh pathway inh: 75.8*

What do the screens show for `Cc1oc(-c2ccc3c(c2)OCCO3)cc1C(=O)NCC(=O)O`?
MITF inhib: 86.4*; NOMO-1 viab: 1.9

Results for COc1ccc(S(=O)(=O)Nc2cccc3c2O[C@H](CN(C)C)[C@H](C)CN([C@H](C)CO)C3=O)cc1 ?
MITF inhib: -3.0; NOMO-1 viab: 2.0; Shh pathway inh: -15.0

How did C[C@@H]1CN([C@@H](C)CO)C(=O)c2cc(NC(=O)Nc3ccccc3)ccc2O[C@H]1CN(C)Cc1ccc(Cl)c(Cl)c1 do in these assays?
MITF inhib: inconclusive; NOMO-1 viab: 123.6*; Shh pathway inh: 18.1

What do the screens show for `Cc1ccc(S(=O)(=O)Nc2cccc3c2O[C@@H](CN(C)C(=O)Nc2ccc(C(F)(F)F)cc2)[C@@H](C)CN([C@H](C)CO)C3=O)cc1`?
MITF inhib: 26.0; NOMO-1 viab: 34.1; Shh pathway inh: -19.3

What do the screens show for `C[C@H](CO)N1C[C@H](C)[C@@H](CN(C)Cc2ccc(C(=O)Nc3ccccc3N)cc2)Oc2c(NC(=O)c3cnccn3)cccc2C1=O`?
MITF inhib: 15.9; NOMO-1 viab: 118.1*

What do the screens show for `C[C@H]1CN([C@@H](C)CO)C(=O)c2cc(NC(=O)CCCN(C)C)ccc2O[C@@H]1CN(C)Cc1ccccc1`?
MITF inhib: 11.3; NOMO-1 viab: -22.7; Shh pathway inh: 6.3

How did Cc1cc(C(=O)Nc2cccc3c2O[C@@H](CN(C)Cc2ccc(C(=O)Nc4ccccc4N)cc2)[C@@H](C)CN([C@H](C)CO)C3=O)n(C)n1 do in these assays?
MITF inhib: -13.0; NOMO-1 viab: inconclusive

What do the screens show for `COC(=O)c1c(NC(=S)NCc2ccco2)sc2c1CCC2`?
MITF inhib: -12.3; NOMO-1 viab: 34.4

How did Cc1noc(C)c1S(=O)(=O)N(C)C[C@@H]1Oc2ccc(NC(=O)CCCCCC(=O)Nc3ccccc3N)cc2CC(=O)N([C@@H](C)CO)C[C@@H]1C do in these assays?
MITF inhib: -14.9; NOMO-1 viab: 10.6

Results for C[C@@H]1CN([C@H](C)CO)C(=O)c2cccc(NC(=O)Nc3ccc(F)cc3)c2O[C@H]1CN(C)CC1CCCCC1 ?
MITF inhib: 32.8; NOMO-1 viab: 112.5*; Shh pathway inh: 14.6

Results for C[C@H](CO)N1C[C@H](C)[C@@H](CN(C)S(=O)(=O)c2ccc(Cl)cc2)Oc2c(NS(=O)(=O)c3cccs3)cccc2C1=O ?
MITF inhib: 4.2; NOMO-1 viab: 4.0; Shh pathway inh: -8.5

Results for COc1ccc(CN(C)C[C@H]2Oc3c(NC(=O)Nc4ccc(OC)cc4)cccc3C(=O)N([C@H](C)CO)C[C@@H]2C)cc1 ?
MITF inhib: -9.5; NOMO-1 viab: 42.4; Shh pathway inh: 7.9

How did C[C@H](CO)N1C[C@H](C)[C@@H](CN(C)Cc2ccc3c(c2)OCO3)Oc2ccc(NC(=O)C3CC3)cc2C1=O do in these assays?
MITF inhib: -0.6; NOMO-1 viab: 5.3; Shh pathway inh: -10.1

Results for COc1ccc(NC(=O)Nc2ccc3c(c2)C(=O)N([C@H](C)CO)C[C@@H](C)[C@H](CN(C)C(=O)Nc2ccc(OC)cc2)O3)cc1 ?
MITF inhib: -3.2; NOMO-1 viab: 19.3; Shh pathway inh: -25.7

Results for C/C(=N\O)C12CC3(C)CC(C)(CC(C)(C3)C1)C2 ?
MITF inhib: -16.7; NOMO-1 viab: 120.2*; Shh pathway inh: -20.3

How did C[C@@H]1CN([C@@H](C)CO)C(=O)Cc2cc(NC(=O)Nc3ccccc3)ccc2O[C@@H]1CN(C)S(=O)(=O)c1ccc(Cl)cc1 do in these assays?
MITF inhib: 22.4; NOMO-1 viab: 77.1; Shh pathway inh: 27.4

What do the screens show for `COc1cccc2cc(-c3nnc(SCC(=O)Nc4ccc5ccccc5c4)n3C)oc12`?
MITF inhib: -0.3; NOMO-1 viab: 17.2

How did C[C@@H]1CN([C@H](C)CO)C(=O)c2cc(NS(=O)(=O)c3ccc(Cl)cc3)ccc2O[C@H]1CN(C)Cc1ccc(Oc2ccccc2)cc1 do in these assays?
MITF inhib: 3.2; NOMO-1 viab: 66.4; Shh pathway inh: 23.4

Results for COc1ccc(S(=O)(=O)Nc2ccc3c(c2)CC(=O)N([C@@H](C)CO)C[C@@H](C)[C@@H](CN(C)Cc2ccc(Oc4ccccc4)cc2)O3)cc1 ?
MITF inhib: 9.5; NOMO-1 viab: inconclusive; Shh pathway inh: 22.9

What do the screens show for `C[C@H](CO)N1C[C@H](C)[C@H](CN(C)Cc2ccc(C(=O)Nc3ccccc3N)cc2)Oc2c(NS(=O)(=O)c3cn(C)cn3)cccc2C1=O`?
MITF inhib: -3.7; NOMO-1 viab: 2.6

Screening data from PubChem BioAssay.
